A selection: hits, their analogues and other compounds. The true share with any hit is near 3.4%.
MITF primary = human MITF inhibition, primary screen. O75030. AlphaScreen MITF homodimerization, bead proximity signal. inhibition, % at 2.6 µM. 0.91% of 650,000 active; in the data active means inhibition above about 50%
FBW7 act = human FBW7 E3 ligase activation, primary screen; Q969H0; AlphaScreen FBW7–phospho-cyclin E peptide binding, activator screen; normalized activity (activation), % at 26.1 µM; 0.13% of 650,000 active; AID 1259310; in the data active means normalized activity above about 1.9%;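 further: purified mutant Fbw7 with reduced substrate affinity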
Target sequence (Q969H0 whole entry, looked up): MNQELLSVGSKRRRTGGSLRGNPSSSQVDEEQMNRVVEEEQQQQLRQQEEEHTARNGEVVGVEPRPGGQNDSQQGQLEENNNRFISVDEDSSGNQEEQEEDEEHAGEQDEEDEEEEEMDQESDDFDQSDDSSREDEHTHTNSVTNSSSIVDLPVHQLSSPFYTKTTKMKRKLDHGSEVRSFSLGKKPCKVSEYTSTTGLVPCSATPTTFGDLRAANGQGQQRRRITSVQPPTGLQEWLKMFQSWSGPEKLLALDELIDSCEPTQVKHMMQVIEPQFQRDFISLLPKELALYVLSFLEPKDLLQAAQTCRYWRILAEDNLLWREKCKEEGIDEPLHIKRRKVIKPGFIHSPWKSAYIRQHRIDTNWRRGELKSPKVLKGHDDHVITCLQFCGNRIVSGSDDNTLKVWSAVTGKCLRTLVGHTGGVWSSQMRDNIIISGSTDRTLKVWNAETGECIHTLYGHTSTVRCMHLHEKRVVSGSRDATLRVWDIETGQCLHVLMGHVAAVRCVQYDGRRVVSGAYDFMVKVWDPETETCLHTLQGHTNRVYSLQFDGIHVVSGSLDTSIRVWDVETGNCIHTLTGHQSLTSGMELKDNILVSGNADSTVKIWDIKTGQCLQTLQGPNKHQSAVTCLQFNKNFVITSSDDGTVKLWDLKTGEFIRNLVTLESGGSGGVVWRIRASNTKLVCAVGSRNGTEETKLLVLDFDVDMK
GPR151 ag = activates the human receptor GPR151; 1% of 650,000 active; activation, % at 11.2 µM; Q8TDV0; AID 1508602; PathHunter beta-arrestin GPR151 cells, luminescence; in the data active means activation above about 4.9%
TEAD-YAP block = TEAD-YAP interaction inhibition | HEK-TIYL cells, TEAD-Gal4/YAP UAS-luciferase luminescence | inhibition, % at 9.12 µM | 1.4% of 640,000 active | AID 1259422; in the data active means inhibition above about 32%
Of the large screens only hits and unclear results are named; the others gave an inactive call; ! = a repeat was not active.

O=C(COC(=O)c1ccc(F)c(S(=O)(=O)N2CCOCC2)c1)c1ccc(Cl)cc1	none
Cc1ccc2[nH]c(=O)c(CN(CC3COCCO3)C(=O)Nc3ccccc3Cl)cc2c1 (centres undefined)	TEAD-YAP block 37
CC(=O)Nc1ccc(C(=O)N2CCN(c3cccc(C)c3C)CC2)cc1	none
COc1cc(CNc2ccccc2)cc(OC)c1OC	none
CC(=O)NC(c1ccc(N(C)C)cc1)c1cc(Cl)c2cccnc2c1O (centres undefined)	none
c1ccc(NNc2nc3ccccc3s2)cc1	TEAD-YAP block 35.8
Nc1ccc(/C=C/c2nc3ccccc3o2)cc1	TEAD-YAP block 45
CC1C=CCC2C(=O)N(c3ccc([N+](=O)[O-])cc3)C(=O)C12 (centres undefined)	none
CCCC1=NN2C(=N)/C(=C/c3ccc(Cl)cc3)C(=O)N=C2S1	none
Cc1ncn(-c2ccc(Nc3nccc(Nc4cccc(N)c4)n3)cc2)n1	TEAD-YAP block 35
Cc1ccnc(NC(c2ccncc2)c2ccc3ccc(C)nc3c2O)c1 (centres undefined)	TEAD-YAP block 39
COc1ccc(-c2nc(NCCO)c3ncn(-c4ccccc4)c3n2)cn1	TEAD-YAP block 73
COc1ccccc1-n1nc(C(=O)Nc2cc(OC)c(OC)c(OC)c2)c2ccccc2c1=O	TEAD-YAP block 32.1
COc1ccccc1-c1cnc2ccc(NCc3cc(OC)c(OC)c(OC)c3)nn12	TEAD-YAP block 59
O=C(c1ccc(Nc2nccc(-c3cncc(N4CCOCC4)c3)n2)cc1)N1CCOCC1	TEAD-YAP block 51
O=C(N/N=C/c1ccc(O)c(O)c1O)c1cccnc1	MITF primary 79
COc1cccc(/C=N/NC(=O)c2ccc(Cl)c(Cl)c2)c1O	none
Cc1cc(=O)[nH]c(N/N=C/c2cc3c4c(c2O)CCCN4CCC3)n1	TEAD-YAP block 86
Cc1cc(OCCOCCNCCN)cc(C)c1Cl	none
Cc1nn2c(=O)/c(=C/c3ccco3)sc2nc1=O	MITF primary 77
Cc1ccc(CCNC(=O)c2c(N)[nH]n3c(=O)c4ccccc4nc23)cc1	TEAD-YAP block 35
Cc1ccc(NC(=O)c2cc3c(=O)n4ccccc4nc3n2C)cc1Cl	none
O=C(Nc1cccc(O)c1)c1cc(S(=O)(=O)N2CCCCC2)c(Cl)cc1Cl	none
COc1cc(CN2CCN(Cc3cccc(C)c3)CC2)cc(OC)c1OC	none
COc1cc(/C=C2/C(=O)ON=C2c2ccccc2)ccc1O	MITF primary 69.4
CCCC1=C(C(=O)OCC)C(c2cccc([N+](=O)[O-])c2)n2ncnc2N1 (centres undefined)	TEAD-YAP block 33
Clc1ccc(OCCN2CCNCC2)cc1	none
CC(=O)c1ccc(C(=O)N2CCCC(c3[nH]ncc3-c3ccccc3)C2)s1 (centres undefined)	none
COc1ccc(/C=C2\SC(=Nc3ccccc3)NC2=O)c2ccccc12	TEAD-YAP block 63
O=C(Cc1ccccc1)Nc1ccc(N2CCOCC2)cc1N1CCOCC1	none
CCOC(=O)c1[nH]c2c(c1C)C(=O)CC(c1ccc(OC)c(OC)c1)C2 (centres undefined)	none
CCC[n+]1cccc2cc(OC)ccc21	none
CCCCC(=O)NC(c1ccccc1OC)c1ccc2cccnc2c1O (centres undefined)	TEAD-YAP block 73
Cc1nc(NCc2ccc3c(c2)OCO3)c2c(C)c(C)sc2n1	TEAD-YAP block 39
COc1c(-c2cnn(C)c2)ccc2cnc(Nc3ccc(-n4cnc(N5CCOCC5)n4)cc3)nc12	TEAD-YAP block 81
Cc1ccc(Oc2ccc(S(=O)(=O)N3CCOCC3)cc2C(N)=O)c(-n2nc3ccccc3n2)c1	TEAD-YAP block 41
Cn1c(=O)[nH]c(=O)c2c1nc(NCc1ccccc1)n2Cc1ccccc1	none
O=C(c1cc(-c2ccncc2)nc2ccccc12)N1CCN(c2ccccn2)CC1	TEAD-YAP block 57.7
CCCSc1nnc(Sc2nnnn2-c2ccccc2)s1	TEAD-YAP block 56.3
CCc1ccc(C(=O)Nc2nc3ccccc3s2)cc1	TEAD-YAP block 50
Cn1c(=O)c(=O)n(C)c2cc(C(=O)O)ccc21	none
Cc1ccc(Nc2nc(N)c3ccccc3n2)cc1	TEAD-YAP block 90
COc1ccc(-n2ncc3c(Nc4ccc(Cl)c(Cl)c4)ncnc32)cc1	none
CN1CCN(CCCOc2ccc(C#N)cc2)CC1	none
O=C(c1ccc2cncc(-c3ccccc3)c2n1)N1CCCCC1	TEAD-YAP block 50
CCC(C)CNC(=O)CCC1(Cc2ccc3ccccc3c2)CCC(=O)N1 (centres undefined)	none
COc1cc(NC(=O)c2cccnc2)c2ncccc2c1	TEAD-YAP block 79
Cc1cc(N(C)C)nc(N2CCC(C(=O)NCC(C)C)CC2)n1	none
OC1CCN(c2ccnc3c(-c4ccc(F)c(Cl)c4)cnn23)CC1	none
COc1cccc(/C=N/NC(=O)CSc2cc(C)nc3c(C)cccc23)c1O	TEAD-YAP block 32
CCOC(=O)C(C#N)c1nc2ccccc2nc1N1CCCCC1 (centres undefined)	none
Cc1nc2ccccn2c1C(=O)N/N=C/c1ccc(O)c(O)c1O	MITF primary 75.9
Nc1cccc(-c2nc(NCCCN3CCCC3=O)c3ncn(-c4ccsc4)c3n2)c1	TEAD-YAP block 62
Cc1[nH]ncc1-c1ccc(NC(=O)C2COc3ccccc3C2)cc1 (centres undefined)	TEAD-YAP block 41
CC1(C)CC(=O)C/C(=N\NC(=O)c2ccccc2I)C1	none
Cc1cccc(C(=O)Nc2ccc(C)cc2[N+](=O)[O-])c1	none
C/C(=N\NS(=O)(=O)c1ccccc1)c1ccc(I)cc1	none
OCc1ccccc1-c1cnc2ccc(NCc3cccc(Cl)c3)nn12	none
CCN(CC)C(=O)C1CCN(C(=O)c2cc(C(C)c3ccccc3)no2)CC1 (centres undefined)	none
O=C(O)CCN(Cc1ccc(Cl)cc1)S(=O)(=O)c1ccc(Br)cc1	FBW7 act 2.1
COc1cc(-c2nc3ccc(C(=O)NCCc4ccc(C)cc4)cc3nc2-c2cc(OC)c(OC)c(OC)c2)cc(OC)c1OC	TEAD-YAP block 38
O=S(=O)(Cc1ccccc1)c1ccc(Cl)c(Cl)c1	none
Cc1ccc(/C=C/C(=O)Nc2sccc2C(N)=O)o1	none
CCOC(=O)C1=C(C)NC(SC)=C(C#N)C1CC(C)C (centres undefined)	TEAD-YAP block 38
Cc1cccc(N2CCN(C(=O)Cn3c4ccccc4c4nc(=O)cc(C)n43)CC2)c1C	none
Cc1cccc(NS(=O)(=O)c2cc(Br)cc3c2N(C(=O)C2CC2)CC3)c1	TEAD-YAP block 70.9
CCCNc1ccc2ncc(-c3ccc(O)c(OC)c3)n2n1	TEAD-YAP block 71
CCc1ccc(CN2CCN(C(=O)c3ccc(F)cc3)CC2)cc1	TEAD-YAP block 37
Cc1ccc(Cc2c(C)nc3c(C(=O)N4CCN(c5cc(C)ccc5C)CC4)cnn3c2C)cc1	none
COc1cccc(/C=C2\SC(=S)N(CCCCCC(=O)O)C2=O)c1	TEAD-YAP block 65.7
CS/C(=C\[N+](=O)[O-])Nc1ccc(C(C)(C)C)cc1	TEAD-YAP block 55
O=C(N/N=C/c1ccco1)c1cc(Cl)ccc1O	none
CCOC(=O)N1CCc2c(sc3ncn(CC(=O)c4ccccc4)c(=O)c23)C1	TEAD-YAP block 49
O=Cc1c(O)n(-c2ccc(Cl)cc2)c(=O)[nH]c1=O	FBW7 act 2.5
O=S(=O)(c1ccc(-c2csc(=Nc3cccc(C(F)(F)F)c3)n2Cc2ccc(Cl)cc2)cc1)N1CCCC1	none
CCOC(=O)c1c(NC(=O)CN2CCN(CC)C(=O)C2=O)sc2c1CCCC2	TEAD-YAP block 44
O=C(O)CCCC(=O)Nc1ccc(F)c(Cl)c1	none
CCCCN1C(=O)c2cccc3c(NC(=O)Cc4ccc5c(c4)OCO5)ccc1c23	none
O=C1CCCCN1c1cccc(NS(=O)(=O)c2ccccc2)c1	none
COC(=O)COc1cccc2c(=O)n(CC(=O)Nc3ccc4c(c3)OCCO4)ccc12	none
CCc1nc2ccc(Nc3nccc(-c4cncc(N5CCOCC5)c4)n3)cc2o1	TEAD-YAP block 34

Source: PubChem BioAssay
